Reference: PubChem BioAssay (NCATS)
Results filed as inconclusive are left out. The source made the active and inactive calls. Unless noted, calls follow the shape of the dose curve; as a rule, active = well fitted curve in the direction sought with a large enough effect; inconclusive = small, poorly fitted or top-dose-only effect, or another doubt; inactive = no such curve, though single readings can be large; an effect the other way counts as inactive or inconclusive.

How the values were obtained:
[1] = qHTS Assay for Lipid Storage Modulators (AID 1519; calls by dose curve; as to activity change, negative = inhibition: % is scaled to controls: 0 for no effect and ±100 for the full control effect); details: Drosophila S3 cells, BODIPY lipid droplet/cell ratio, laser cytometry, cells loaded with oleic acid; for activity change, negative = inhibition: at 57.5 µM (top of the series)
Outline: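 Cells seeded at 5,000 per well were treated with compounds over a concentration series and loaded with oleic acid (400 uM, as added). Lipid droplet fluorescence (488 nm excitation, 500-530 nm channel) was read by laser-scanning cytometry and normalized to 20 uM Triacsin C.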

[2] = biological target: ATP-dependent 6-phosphofructokinase (Trypanosoma brucei brucei) (UniProt O15648); test: qHTS Assay to Find Inhibitors of T. brucei phosphofructokinase: hit validation (AID 492961);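 also: luminescence reports ADP formed as PFK phosphorylates fructose-6-phosphate with ATP; % is scaled to controls: 0 for no effect and ±100 for the full control effect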
Outline: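 Inhibition of parasite PFK is measured as reduced ADP formation, quantified via luciferase after ATP depletion. Assay used 0.1 mM ATP, 0.5 mM F6P, 1.25 nM enzyme, 45 min incubation.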

[3] = biological target: Ubiquitin carboxyl-terminal hydrolase 1 (Homo sapiens) (UniProt O94782); test: Inhibitors of USP1/UAF1: Pilot qHTS (AID 504865); also: nearly all actives have a fitted effect of over 35% in size; also: potency is read from the fitted curve at half-maximal effect;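 as to activity change, negative = inhibition: rhodamine fluorescence freed from ubiquitin-rhodamine substrate followed over time; top concentration of the series differs between compounds; % is scaled to controls: 0 for no effect and ±100 for the full control effect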
Outline: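 USP1/UAF1 complex (1nM) preincubated with compound 15 min at room temperature, then Ub-Rho substrate (150nM final) added. Fluorescence read kinetically at 480/540 nm, 6 reads every 60 seconds. Buffer: 50mM HEPES pH 7.8, 0.5mM EDTA, 0.1 mg/ml BSA, 1mM TCEP, 0.01% Tween-20.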

[4] = qHTS profiling for inhibitors of Plasmodium falciparum proliferation (AID 504749); also: potency is read from the fitted curve at half-maximal effect;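 as to activity, negative = inhibition: 0% = DMSO vehicle and full inhibition = artemisinin control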; as to all read-outs here: nearly all actives have a fitted effect of over 60% in size; details: P. falciparum in erythrocytes, SYBR Green DNA, 72 h; for activity, negative = inhibition: at 28.7 µM (top of the series)
Outline: (§1)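 Each compound contacts P. falciparum-infected red blood cells for 72 h at 37 C; lysis buffer (Tris, EDTA, saponin, Triton X, SYBR Green I) is added and fluorescence measured next morning; values normalized to controls.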

3D7 = test: as above; details: P. falciparum in erythrocytes, SYBR Green DNA, 72 h; series mostly up to 12.8 µM
Outline: as §1

AS120 = test: as above; details: P. falciparum in erythrocytes, SYBR Green DNA, 72 h; series mostly up to 12.8 µM
Outline: as §1

C2A = test: as above; details: P. falciparum in erythrocytes, SYBR Green DNA, 72 h; series mostly up to 12.8 µM
Outline: as §1

CP217 = test: as above; details: P. falciparum in erythrocytes, SYBR Green DNA, 72 h; series mostly up to 12.8 µM
Outline: as §1

CP237 = test: as above; details: P. falciparum in erythrocytes, SYBR Green DNA, 72 h; series mostly up to 12.8 µM
Outline: as §1

CP238 = test: as above; details: P. falciparum in erythrocytes, SYBR Green DNA, 72 h; series mostly up to 12.8 µM
Outline: as §1

CP252 = test: as above; details: P. falciparum in erythrocytes, SYBR Green DNA, 72 h; series mostly up to 12.8 µM
Outline: as §1

CP262 = test: as above; details: P. falciparum in erythrocytes, SYBR Green DNA, 72 h; series mostly up to 12.8 µM
Outline: as §1

CP269 = test: as above; details: P. falciparum in erythrocytes, SYBR Green DNA, 72 h; series mostly up to 12.8 µM
Outline: as §1

CP297 = test: as above; details: P. falciparum in erythrocytes, SYBR Green DNA, 72 h; series mostly up to 12.8 µM
Outline: as §1

ECU = test: as above; details: P. falciparum in erythrocytes, SYBR Green DNA, 72 h; series mostly up to 12.8 µM
Outline: as §1

PAD = test: as above; details: P. falciparum in erythrocytes, SYBR Green DNA, 72 h; series mostly up to 12.8 µM
Outline: as §1

SC27B = test: as above; details: P. falciparum in erythrocytes, SYBR Green DNA, 72 h; series mostly up to 12.8 µM
Outline: as §1

[5] = biological target: Glucocorticoid receptor (Homo sapiens) (UniProt P04150); test: GR-GFP Redistribution (AID 450;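 active = compounds whose dose series gives a full or clear partial fitted curve of increased nuclear translocation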; also: potency is read from the fitted curve at half-maximal effect); details: U2OS GR-GFP nuclear translocation, laser cytometry, 2 h
[6] = biological target: Glucocorticoid receptor (Homo sapiens) (UniProt P04150); test: GR-EFC Redistribution (AID 451; calls by dose curve; also: potency is read from the fitted curve at half-maximal effect); details: CHO-K1 GR-EFC translocation, beta-gal luminescence, 2 h
Outline: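 CHO-K1 cells expressing nuclear EA and GR-ED fragments of b-gal; compounds titrated up to 46 uM final, 2 h at 37 C. GR nuclear translocation read as complemented b-gal luminescence after 1 h RT detection.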

[7] = biological target: Mitogen-activated protein kinase 10 (Mus musculus) (UniProt Q61831); test: JNK3 AlphaScreen Assay (AID 530; active = well fitted curve in either direction with a large enough effect, not every such curve was filed as active;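 also: kinase came from lysate of stimulated human HepG2 cells; signal reports phosphorylation of biotinylated GST-cJun 1-79 at Ser73 with 10 µM ATP; % is scaled to controls: 0 for no effect and ±100 for the full control effect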)
Outline: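 Activity was read by AlphaScreen after JNK3-containing HepG2 lysate (cytokine pre-activated) phosphorylated biotinylated GST-cJun with 10 uM ATP at room temperature. Phospho-Ser73 cJun antibody with Protein-A acceptor beads provided detection.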

[8] = measured here: cell count channel max response
[9] = measured here: lipid channel max response

Sequence of Ubiquitin carboxyl-terminal hydrolase 1 (Homo sapiens) (O94782 whole entry, looked up): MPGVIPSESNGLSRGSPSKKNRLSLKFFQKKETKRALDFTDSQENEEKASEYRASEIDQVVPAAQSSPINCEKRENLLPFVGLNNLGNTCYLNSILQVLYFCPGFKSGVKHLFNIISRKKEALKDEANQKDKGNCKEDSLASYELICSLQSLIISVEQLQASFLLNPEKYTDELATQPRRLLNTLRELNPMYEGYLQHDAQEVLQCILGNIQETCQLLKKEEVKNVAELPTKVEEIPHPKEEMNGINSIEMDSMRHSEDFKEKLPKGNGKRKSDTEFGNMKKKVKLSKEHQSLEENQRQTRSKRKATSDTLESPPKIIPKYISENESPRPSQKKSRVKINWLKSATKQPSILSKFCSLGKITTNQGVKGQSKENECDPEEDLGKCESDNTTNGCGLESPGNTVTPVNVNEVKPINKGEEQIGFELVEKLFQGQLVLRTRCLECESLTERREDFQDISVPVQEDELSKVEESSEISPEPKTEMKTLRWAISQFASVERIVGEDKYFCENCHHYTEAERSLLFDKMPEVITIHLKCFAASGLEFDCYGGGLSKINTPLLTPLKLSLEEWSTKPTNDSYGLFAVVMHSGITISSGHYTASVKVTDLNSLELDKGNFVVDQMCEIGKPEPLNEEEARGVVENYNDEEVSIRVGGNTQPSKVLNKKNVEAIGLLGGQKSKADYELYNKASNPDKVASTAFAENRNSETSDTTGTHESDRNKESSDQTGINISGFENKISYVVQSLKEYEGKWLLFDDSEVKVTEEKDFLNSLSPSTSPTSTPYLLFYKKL
Sequence of ATP-dependent 6-phosphofructokinase (Trypanosoma brucei brucei) (O15648 whole entry, looked up): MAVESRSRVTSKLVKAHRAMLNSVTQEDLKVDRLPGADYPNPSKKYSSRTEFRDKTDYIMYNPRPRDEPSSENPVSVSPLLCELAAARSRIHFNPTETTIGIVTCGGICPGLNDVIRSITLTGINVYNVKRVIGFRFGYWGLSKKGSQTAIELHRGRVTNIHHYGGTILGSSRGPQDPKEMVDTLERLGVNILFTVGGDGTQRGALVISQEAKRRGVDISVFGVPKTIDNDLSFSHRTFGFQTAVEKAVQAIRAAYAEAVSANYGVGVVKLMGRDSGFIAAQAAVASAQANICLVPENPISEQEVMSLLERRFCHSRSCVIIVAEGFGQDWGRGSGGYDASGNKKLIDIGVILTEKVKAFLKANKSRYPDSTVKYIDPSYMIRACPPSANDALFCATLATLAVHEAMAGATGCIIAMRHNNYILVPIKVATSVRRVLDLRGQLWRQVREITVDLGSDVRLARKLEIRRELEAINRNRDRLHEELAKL
Sequence of Glucocorticoid receptor (Homo sapiens) (P04150 whole entry, looked up, the tested form may be a part): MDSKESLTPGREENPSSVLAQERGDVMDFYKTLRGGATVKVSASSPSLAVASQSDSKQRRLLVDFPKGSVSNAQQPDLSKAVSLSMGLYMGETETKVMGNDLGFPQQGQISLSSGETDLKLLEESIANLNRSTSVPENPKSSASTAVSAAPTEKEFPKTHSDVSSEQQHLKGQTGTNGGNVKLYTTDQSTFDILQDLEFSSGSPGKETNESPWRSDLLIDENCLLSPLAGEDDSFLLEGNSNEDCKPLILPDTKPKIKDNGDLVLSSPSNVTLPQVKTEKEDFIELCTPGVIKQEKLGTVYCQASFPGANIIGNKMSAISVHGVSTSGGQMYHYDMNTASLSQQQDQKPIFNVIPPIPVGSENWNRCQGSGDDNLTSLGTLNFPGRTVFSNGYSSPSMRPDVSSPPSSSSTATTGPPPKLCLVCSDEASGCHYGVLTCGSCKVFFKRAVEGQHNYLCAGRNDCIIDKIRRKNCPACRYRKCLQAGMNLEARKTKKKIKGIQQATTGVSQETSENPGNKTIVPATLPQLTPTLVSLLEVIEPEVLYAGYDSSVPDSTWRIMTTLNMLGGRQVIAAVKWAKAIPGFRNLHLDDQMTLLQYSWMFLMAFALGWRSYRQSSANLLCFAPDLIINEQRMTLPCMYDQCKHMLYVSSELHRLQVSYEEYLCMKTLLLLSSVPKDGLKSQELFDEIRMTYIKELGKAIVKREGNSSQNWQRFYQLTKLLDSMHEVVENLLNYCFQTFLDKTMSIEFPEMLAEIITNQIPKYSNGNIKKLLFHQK

C[C@]12C=CC(=O)C=C1CCC1C2C(O)C[C@]2(C)C1CC[C@]2(O)C(=O)CO (stereo not given in full)
19.1%: max response [1, 8]
inactive: activity change, negative = inhibition [1] 4.07% | outcome [2] | Potency [3] | activity, negative = inhibition ([4]; parasite line A) 13% | activity, negative = inhibition ([4]; parasite line B) 6.28% | Potency (3D7) | Potency (AS120) | Potency (C2A) | Potency (CP217) | Potency (CP237) | Potency (CP238) | Potency (CP252) | Potency (CP262) | Potency (CP269) | Potency (CP297) | Potency (ECU) | Potency (PAD) | Potency (SC27B)
24.5%: max response [1, 9]

Cc1cc(O)c(C=O)c2c1C(=O)Oc1c(COC(=O)/C=C/C(=O)O)c(O)c(C(=O)O)c(C)c1O2
6.76%: max response [1, 8]
inactive: activity change, negative = inhibition [1] 4.28%
3.61%: max response [1, 9]

CCC(CCC(C)C1CCC2C3CC=C4CC(O)CC[C@@]4(C)C3CC[C@@]12C)C(C)C (stereo not given in full)
9.21%: max response [1, 8]
inactive: activity change, negative = inhibition [1] 3.18% | outcome [2] | Potency [3] | activity, negative = inhibition ([4]; parasite line A) -3.58% | activity, negative = inhibition ([4]; parasite line B) 13.1% | Potency (3D7) | Potency (AS120) | Potency (C2A) | Potency (CP217) | Potency (CP237) | Potency (CP238) | Potency (CP252) | Potency (CP262) | Potency (CP269) | Potency (CP297) | Potency (ECU) | Potency (PAD) | Potency (SC27B)
15.1%: max response [1, 9]

Cc1cc2ccc(=O)oc2cc1OC[C@@H](O)C(C)(C)O
13%: max response [1, 8]
21.2%: max response [1, 9]
inactive: Potency [5] > 46000 nM | Potency [6] > 46000 nM | Potency [7] | activity change, negative = inhibition [1] 5.47%

Cc1cc(O)c(C=O)c2c1C(=O)Oc1c(C)c(O)c3c(c1O2)C(O)OC3=O (stereo not given)
7.17%: max response [1, 8]
active: Potency [3] 39800 nM
21%: max response [1, 9]
inactive: activity change, negative = inhibition [1] 13.7%

COc1ccc(CC(N)C(=O)NC2C(CO)OC(n3cnc4c(N(C)C)ncnc43)C2O)cc1 (stereo not given)
18.9%: max response [1, 8]
1.24%: max response [1, 9]
inactive: activity change, negative = inhibition [1] -15.4% | outcome [2] | Potency [3]
active: Potency ([4]; parasite line A) 794 nM | Potency ([4]; parasite line B) 1000 nM | Potency (3D7) 1000 nM | Potency (AS120) 891 nM | Potency (C2A) 891 nM | Potency (CP217) 794 nM | Potency (CP237) 891 nM | Potency (CP238) 794 nM | Potency (CP252) 794 nM | Potency (CP262) 675 nM | Potency (CP269) 757 nM | Potency (CP297) 1200 nM | Potency (ECU) 891 nM | Potency (PAD) 447 nM | Potency (SC27B) 1000 nM

CC(=O)N[C@H](CC(C)C)C(=O)O
8.9%: max response [1, 8]
inactive: activity change, negative = inhibition [1] 6.38% | outcome [2] | Potency [3] | activity, negative = inhibition ([4]; parasite line A) -8.85% | activity, negative = inhibition ([4]; parasite line B) 9.6% | Potency (3D7) | Potency (AS120) | Potency (C2A) | Potency (CP217) | Potency (CP237) | Potency (CP238) | Potency (CP252) | Potency (CP262) | Potency (CP269) | Potency (CP297) | Potency (ECU) | Potency (PAD) | Potency (SC27B)
16.6%: max response [1, 9]

CC1CCC(C(C)C)C(=O)C1 (stereo not given)
inactive: activity change, negative = inhibition [1] 1.11% | outcome [2] | Potency [3] | activity, negative = inhibition ([4]; parasite line A) 0.527% | activity, negative = inhibition ([4]; parasite line B) 15.7% | Potency (3D7) | Potency (AS120) | Potency (C2A) | Potency (CP217) | Potency (CP237) | Potency (CP238) | Potency (CP252) | Potency (CP262) | Potency (CP269) | Potency (CP297) | Potency (ECU) | Potency (PAD) | Potency (SC27B)
11.5%: max response [1, 8]
14.2%: max response [1, 9]

CCC(C)C(=O)OC1CCC=C2C=CC(C)C(CCC3CC(O)CC(=O)O3)[C@@H]21 (stereo not given in full)
6.43%: max response [1, 9]
8.24%: max response [1, 8]
inactive: activity change, negative = inhibition [1] 0.311% | outcome [2] | activity, negative = inhibition ([4]; parasite line A) 6.36% | activity, negative = inhibition ([4]; parasite line B) -8.04% | Potency (3D7) | Potency (AS120) | Potency (C2A) | Potency (CP217) | Potency (CP237) | Potency (CP238) | Potency (CP252) | Potency (CP262) | Potency (CP269) | Potency (CP297) | Potency (ECU) | Potency (PAD) | Potency (SC27B)

N[C@H](CO)Cc1cnc[nH]1
15.8%: max response [1, 9]
11.7%: max response [1, 8]
inactive: activity change, negative = inhibition [1] 3.9% | Potency [3]

CC(=O)N[C@@H]1C(O)OC(CO)C(O)C1O (stereo not given in full)
inactive: activity change, negative = inhibition [1] 4.62% | outcome [2] | Potency [3] | activity, negative = inhibition ([4]; parasite line A) 3.66% | activity, negative = inhibition ([4]; parasite line B) 14.7% | Potency (3D7) | Potency (AS120) | Potency (C2A) | Potency (CP217) | Potency (CP237) | Potency (CP238) | Potency (CP252) | Potency (CP262) | Potency (CP269) | Potency (CP297) | Potency (ECU) | Potency (PAD) | Potency (SC27B)
4.28%: max response [1, 8]
11.6%: max response [1, 9]

C#C[C@]1(O)CCC2C3CCC4=CC(=O)CCC4C3CC[C@@]21C (stereo not given in full)
5.87%: max response [1, 9]
2.28%: max response [1, 8]
inactive: activity change, negative = inhibition [1] 3.02% | outcome [2] | Potency [3]

CC(C)CCCC(C)C1CCC2C3CC=C4CC(O)CCC4(C)C3CCC12C (stereo not given)
inactive: activity change, negative = inhibition [1] 7.38% | Potency [3]
12%: max response [1, 9]
5.9%: max response [1, 8]
